Source: PubChem BioAssay AID651815 (National Center for Advancing Translational Sciences (NCATS), 2012)
The campaign covered roughly 2,100 compounds. About 1,100 (52%) were called active. Another 29% or so got no clear call; they are omitted. The set was probably picked from earlier hits. The list shows a part of the results. A number with no mark means an inactive call. The call rests on the fitted dose curve; in most records, active means well fitted inhibition curve with a large enough effect; inconclusive means small, poorly fitted or top-dose-only effect; inactive means no such curve, though single readings can be large or run the other way.

biological target: DNA dC->dU-editing enzyme APOBEC-3F (Homo sapiens) (UniProt Q8IUX4); test: qHTS for inhibitors of Vif-A3F interactions: Cherry picks counterscreen; conditions: HeLa A3F-eYFP/Vif cells, eYFP fluorescence, 24 h; series mostly up to 46.1 µM; activity, negative = inhibitor: at the top concentration; further: nearly all actives have a fitted effect of over 65% in size
Sequence (Q8IUX4 whole entry, looked up): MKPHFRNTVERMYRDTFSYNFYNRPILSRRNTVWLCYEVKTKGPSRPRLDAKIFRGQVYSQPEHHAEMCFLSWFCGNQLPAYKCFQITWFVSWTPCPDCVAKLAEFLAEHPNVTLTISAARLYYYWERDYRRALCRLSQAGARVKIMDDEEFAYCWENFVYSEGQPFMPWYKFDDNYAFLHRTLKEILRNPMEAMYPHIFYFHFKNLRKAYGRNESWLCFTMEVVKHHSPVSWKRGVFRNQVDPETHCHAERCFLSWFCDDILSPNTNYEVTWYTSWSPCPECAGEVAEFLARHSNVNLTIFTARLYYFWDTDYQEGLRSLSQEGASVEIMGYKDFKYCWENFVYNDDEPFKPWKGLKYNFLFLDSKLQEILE
Summary of the method: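 Rescue of Vif-driven A3F-eYFP degradation read as cellular eYFP fluorescence after 24 h compound exposure (several concentrations) in stable HeLa cells; MG132 (2 mM stock) as positive control.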
On the % scale 0 is the no-effect control and ±100 the full control effect; potency means the concentration at half of the fitted maximal effect.

Structure (SMILES) | Potency | activity, negative = inhibitor
O=C(NCc1ccco1)c1cccc2c1C(=O)c1ccc(N3CCC(Cc4ccccc4)CC3)cc1S2(=O)=O | 20.6 µM (active) | –
CCN1CCN(c2c(/C=C3\SC(=S)N(Cc4ccco4)C3=O)c(C)c(C#N)c(=O)n2C)CC1 | 14.6 µM (active) | –
c1ccc2c(c1)Cc1cc3ccccc3nc1-2 | 9.2 µM (active) | –
O=C(Cc1ccccc1)N/N=C/c1ccc(-c2ccc([N+](=O)[O-])cc2)o1 | 15.8 µM (active) | –
O=C(c1ccccn1)C1CCCN(Cc2cn[nH]c2-c2cc3ccccc3o2)C1 (stereo not drawn) | – | 5.43% [at 36.9 µM]
CCN(CC)c1ccc(/C=C/C2=C3C=CC=CC3NC=C2)cc1 (stereo not drawn) | 23.1 µM (active) | –
COc1ccccc1N=C(C)C1=C(O)CC(c2ccccc2)CC1=O (stereo not drawn) | 0.994 µM (active) | –
COc1cc(-c2noc(C)c2/C=C/c2ccc(OC(C)=O)cc2)cc(OC)c1OC | 0.627 µM (active) | –
Cc1cccc2[nH]cc(/C=C3/C=Nc4ccccc43)c12 | 20.6 µM (active) | –
CCc1cc[n+](-c2nc3ccccc3nc2[N-]S(=O)(=O)c2ccc(Br)s2)cc1 | 8.2 µM (active) | –
COc1cc(/C=C(\C#N)c2nc3ccc(C)cc3[nH]2)ccc1OC(C)C | 20.6 µM (active) | –
COCCNC(=S)N/N=C(\C)c1ccc(OC(F)F)cc1 | – | 10.2%
Cc1ccc(C2NC(=O)c3ccccc3N2)s1 (stereo not drawn) | 17.7 µM (active) | –
COc1cc(/C=C/c2ccnc3ccccc23)ccc1N(C)C | 23.1 µM (active) | –
COc1ccc(/C=c2\s/c(=C/C(=O)c3ccc(C)cc3)[nH]c2=O)c(OC)c1 | 18.4 µM (active) | –
CCN1CCc2c(sc(-n3cccc3)c2C(C)NC(=O)Nc2ccc(C(=O)OC)cc2)C1 (stereo not drawn) | – | 8.59%
Cc1cc(C)cc(Oc2nc(C(F)(F)F)nc3ccccc23)c1 | 11.2 µM (active) | –
C=CCN1C(=O)/C(=C/c2ccc(O)c(OC)c2)S/C1=N/c1nccs1 | – | 46.6%
COc1ccc(C(=O)C[n+]2cc(Br)cc3ccccc32)cc1 | 16.4 µM (active) | –
Cc1cc2c(cc(C(=O)OCC(=O)NCc3cccs3)n2C(C)C)o1 | 1.77 µM (active) | –
CC[n+]1ccccc1/C=C1\Sc2ccc(C)cc2N1C | 20.6 µM (active) | –
COc1cc(C(=O)NCC(=O)N2CCN(S(=O)(=O)c3cc(C)ccc3C)CC2)cc(OC)c1OC | 3.96 µM (active) | –

Structure (SMILES) | Potency | activity, negative = inhibitor
Cc1ccc(F)c(S(=O)(=O)NC(=O)C2(C)CCN2C(=O)Cc2ccc(Cl)cc2Cl)c1 (stereo not drawn) | – | -5.01% [at 36.9 µM]
COc1ccc(C(=O)C(C)[n+]2ccc(C)c3ccccc32)cc1[N+](=O)[O-] (stereo not drawn) | – | 0.317% [at 36.9 µM]
COc1ccc(N2CC(C(=O)N/N=C/c3ccc(C)cc3)CC2=O)cc1 (stereo not drawn) | 3.53 µM (active) | –
Cn1cccc1/C=C1\SC(=Nc2ccccc2)NC1=O | 5.59 µM (active) | –
Cc1ccc(/C=N/NC(=O)C2COc3ccccc3O2)s1 (stereo not drawn) | 4.98 µM (active) | –
Cc1ccc(S(=O)c2ccc([N+](=O)[O-])c3nonc23)cc1 (stereo not drawn) | – | 14.9%
CC(=O)c1cccc(-c2ccnc3c2CC(C(=O)NCc2ccc(F)c(F)c2)O3)c1 (stereo not drawn) | 3.96 µM (active) | –
COc1cc(NC(=O)C2=C(N3CCOCC3)/C(=C\c3ccc(N(C)C)cc3)CCC2)cc(OC)c1OC | 5.59 µM (active) | –
Cc1cccc(NC(=O)/C=C/c2ccc([N+](=O)[O-])s2)c1 | 7.31 µM (active) | –
Cc1nc2c3ccccc3n(Cc3ccccc3F)c2s1 | 17.7 µM (active) | –
Cc1nc(SCC(=O)c2ccccc2)c(C#N)c(-c2ccco2)c1C(=O)NCc1ccco1 | – | -16.1% [at 36.9 µM]
Cc1cccc(CSc2nc(-c3cccs3)ccc2C#N)c1 | – | -24.3%
COc1ccc(C2=CC(c3ccc(N(C)C)cc3)n3nnnc3N2)cc1 (stereo not drawn) | 16.4 µM (active) | –
C(=C\c1c[nH]c2ccccc12)/c1nccc2ccccc12 | 18.4 µM (active) | –
CN1/C(=C\C=C2/SC(=S)N(CC(=O)O)C2=O)C(C)(C)c2ccccc21 | – | 31.2%
O=c1[nH]c2cc(Br)cnc2nc1/C=C(\O)c1ccc(F)cc1 | 18.4 µM (active) | –
CC(NC(=O)/C(C#N)=C/c1ccc([N+](=O)[O-])o1)c1ccccc1 (stereo not drawn) | 18.4 µM (active) | –
COc1cc(N2CCCC2)c(OC)cc1/C=C(/C#N)c1ccc(Br)cc1 | 2.06 µM (active) | –
CCS(=O)(=O)N1N=C(c2cccc(NS(C)(=O)=O)c2)CC1c1ccc(C)cc1 (stereo not drawn) | 18.4 µM (active) | –
CCc1ccc2nc(SCC(=O)Nc3ccccc3N3CCOCC3)c(C#N)cc2c1 | 2.59 µM (active) | –
Cc1c(C(=O)C(=O)N2CCCc3ccccc32)c2ccccc2n1C | 8.86 µM (active) | –
CS(=O)(=O)N1N=C(c2ccccc2)CC1c1ccc2c(c1)OCO2 (stereo not drawn) | 14 µM (active) | –

Structure (SMILES) | Potency | activity, negative = inhibitor
O=C(O)c1ccc(NS(=O)(=O)c2cccc(C(=O)Nc3ccccc3[N+](=O)[O-])c2)cc1 | – | -7.28% [at 36.9 µM]
CCN1/C(=C/c2ccc3ccccc3[n+]2CC)C=Cc2ccccc21 | – | -22.3%
COc1ccccc1NS(=O)(=O)c1cc([N+](=O)[O-])ccc1N/N=C/c1c[nH]c2ccccc12 | 13 µM (active) | –
CCn1nc(-c2ccccc2)c2nc3ccccc3nc21 | 20.6 µM (active) | –
CN(C)c1ccc(/C=C2/C[N+](C)(C)C/C(=C/c3ccc(N(C)C)cc3)C2=O)cc1 | 7.31 µM (active) | –
Cc1cc(C(=O)N/N=C/c2ccc(C)o2)c2ccccc2n1 | 2.23 µM (active) | –
COc1ccc(C2=NOC(C(=O)NCc3ccc(F)cc3)C2)cc1OC (stereo not drawn) | 5.59 µM (active) | –
Clc1ccccc1/C=N/NC1=Nc2cccc3cccc1c23 | 16.4 µM (active) | –
CCOC(=O)CN1C(=O)S/C(=C/c2ccc(N3CCCCC3)o2)C1=O | 4.61 µM (active) | –
COc1cc(-c2cc(NC=O)c3ncc(-c4ccc(C(C)=O)cc4)n3c2)cc(OC)c1OC | 17.7 µM (active) | –
Oc1ccc(-c2nc(-c3ccc(O)c(O)c3)cs2)cc1 | 1.25 µM (active) | –
CCC(C)Sc1cc(-c2nc3ccccn3c2NC2CCCCC2)ccc1OC (stereo not drawn) | – | -26.4%
COc1ccc(NC(=O)C2(C)Cc3c(-c4cccc(C(N)=O)c4)ccnc3O2)cn1 (stereo not drawn) | 12.5 µM (active) | –
COc1cccc(/C=N/NC(=O)c2[nH]nc3c2CCc2ccccc2-3)c1 | 2.5 µM (active) | –
O=C(N/N=C/c1c(O)n(-c2ccc(Cl)cn2)c(=O)c2ccccc12)c1ccncc1 | – | -29.3%
CC(=O)c1cccc(-c2ccnc3c2CC(C(=O)NCC2CCOCC2)O3)c1 (stereo not drawn) | 4.44 µM (active) | –
Cc1cc(/C=C2\SC(=S)N(C)C2=O)c(C)n1-c1ccccc1O | 18.4 µM (active) | –
O=C(CCc1ccccc1)Nc1ccc(Cl)cn1 | 3.96 µM (active) | –
CCN(CC)c1ccc2cc(-c3nc(-c4ccc(Cl)cc4Cl)cs3)c(=O)oc2c1 | – | -4.58%
COCCNC(=S)NN=C1CCCCCC1 | – | 0.562%
Nc1cccc(CCc2nc3cc4ccccc4cc3[nH]2)c1 | 4.44 µM (active) | –
CC(O)CN(CC(C)O)c1ccc2c(c1)Cc1cc([N+](=O)[O-])ccc1-2 (stereo not drawn) | 2.31 µM (active) | –

Structure (SMILES) | Potency | activity, negative = inhibitor
COc1ccccc1/C=N/NC(=O)c1cc2c(OC)c(OC)ccc2[nH]1 | 9.94 µM (active) | –
COc1ccccc1NC1=NC(c2ccc(Cl)cc2)N=C(N)N1 (stereo not drawn) | 12.5 µM (active) | –
C/C(=N\Nc1nc(C)cc(-c2ccccc2)n1)c1ccc(F)cc1 | – | -4.82%
COc1ccc(C(=O)c2sc3nc(-c4ccc(C)cc4)cc(C(F)(F)F)c3c2N)cc1 | 5.17 µM (active) | –
CCOC(=O)c1ccc(/C=C2/C=C(c3ccccc3)N(c3ccc(Cl)c(C(=O)O)c3)C2=O)cc1 | 20.6 µM (active) | –
CCOc1ccc(S(=O)(=O)N(CC(=O)N/N=C/c2ccc(-c3ccc([N+](=O)[O-])cc3)o2)c2ccccc2)cc1 | 3.53 µM (active) | –
CNc1cncc(-c2cc(C)c(O)c(C)c2)n1 | 4.44 µM (active) | –
Cc1ccc(C(=O)CSc2nc(-c3ccccc3)ccc2C#N)cc1 | 16.4 µM (active) | –
CN1/C(=C/C=C(/C#N)C(N)=O)C(C)(C)c2ccccc21 | 7.04 µM (active) | –
N#CCSc1ccccc1NC(=O)COc1ccc(-c2nnco2)cc1 | 17.7 µM (active) | –
CCOCCCNC(=O)/C(C#N)=C/c1ccc([N+](=O)[O-])o1 | 20.6 µM (active) | –
CC(C)N1CCc2c(sc(NC(=O)c3ccc(S(=O)(=O)N4CCOCC4)cc3)c2C#N)C1 | 20.6 µM (active) | –
C/C(=N\NC(=O)c1cc(C)nc2ccccc12)c1ccncc1 | – | -7.52% [at 36.9 µM]
Cc1ccc(NC(=S)N/N=C2\CCCCC2C)cc1 (stereo not drawn) | – | 13.9%
Nc1c(C(=O)Nc2ccc(S(=O)(=O)N3CCCC3)cc2)sc2nc3cc4c(cc3cc12)CCC4 | 14.6 µM (active) | –
COc1ccc2o/c(=N/NC(=O)c3cccs3)c(C(N)=O)cc2c1 | 7.04 µM (active) | –
CC1(C)Cc2ccccc2C2CC(O)C(=O)N21 (stereo not drawn) | 18.4 µM (active) | –
Cc1noc(C)c1COc1ccc(C(=O)NNC(=O)c2ccccc2F)cc1 | 9.94 µM (active) | –
COc1ccccc1NC(=O)c1sc2ncn(CC(=O)Nc3ccccc3)c(=O)c2c1C | 20.6 µM (active) | –
COc1cc(/C=C(/C#N)c2nc3ccccc3[nH]2)ccc1OCC(=O)Nc1ccccc1C(C)C | 13 µM (active) | –
C/C(CC(=O)NCc1ccco1)=N\NC(=O)COc1ccc(Cl)cc1Cl | 12.5 µM (active) | –
CCSc1ncc(Cl)c(C(=O)N2CCN(c3ccccc3OC)CC2)n1 | 2.06 µM (active) | –
